Source: PubChem BioAssay
Sampled rows, rich in hits. Any-hit rate of the full collection: about 3.4%.
Ecoli rRNA inh: selective bacterial rRNA inhibition in E. coli. E. coli WT GFP vs humanized-ribosome RFP mutants, fluorescence, 24 h; stronger effect = lower value; DMSO median 0, no signal -100. AID 720706. GFP signal change (wild-type ribosome), % (concentration not given with the values). hit rate 1.6% among 350,000;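 active means significant combined selectivity score with lowered wild-type GFP, culture density cut under 30%, mutant RFP and density less affected; inactive means any of these conditions unmet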
LGR2 inh: blocks bursicon-induced cAMP signaling via Drosophila LGR2 | AID 720647 | inhibition, % at 9.99 µM | hit rate 0.35% among 380,000 | HEK293 LGR2, CRE-luciferase, bursicon-stimulated, 4 h;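 active means drop in luminescence signal, shown as inhibition above about 50% in the replicate tests, limit read from the data, passing the limit was not always enough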;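 further: agonist challenge used bursicon conditioned medium at about half maximal strength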
EWS-Fli inh: EWS/Fli transcriptional activity inhibition | A673 NR0B1-luciferase reporter, viability-normalised | inhibition, % at 12.6 µM | hit rate 0.67% among 350,000 | AID 651661;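 active means mean inhibition of at least 50% after viability correction, with every replicate also passing that limit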;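 further: firefly luciferase signal divided by Alamar Blue viability fluorescence both relative to DMSO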
PAX8 reporter: inhibitors of PAX8 transcriptional activity in RMG-I cells. RMG-I TPO-luciferase reporter, SteadyGlo, 24 h. hit rate 1.2% among 360,000. inhibition, % at 12.6 µM. AID 652154;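 active means mean replicate inhibition at least 60% with every replicate also reaching 60%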;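 further: luciferase light reporting Pax8 driven TPO promoter activity; plate controls were median of neutral control wells for no effect and mitoxantrone controls for full effect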
SIRT5 block: sirtuin-5 (human) deacylase inhibition; hit rate 1.1% among 330,000; AID 652115; Purified SirT5, succinyl-peptide AMC, trypsin-coupled fluorescence; inhibition, % at 15 µM; Q9NXA8; in the data active means inhibition above about 15%
Target sequence (Q9NXA8 whole entry, looked up): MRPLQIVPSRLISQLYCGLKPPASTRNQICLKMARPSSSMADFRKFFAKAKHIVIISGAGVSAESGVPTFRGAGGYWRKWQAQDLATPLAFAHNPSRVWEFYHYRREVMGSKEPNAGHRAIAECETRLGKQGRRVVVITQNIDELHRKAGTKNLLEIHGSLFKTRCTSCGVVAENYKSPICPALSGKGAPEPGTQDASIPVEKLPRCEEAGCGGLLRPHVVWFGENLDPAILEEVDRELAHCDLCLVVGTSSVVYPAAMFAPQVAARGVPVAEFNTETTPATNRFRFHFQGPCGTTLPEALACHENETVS
PGC1a acetyl inh: modulators of PGC1a acetylation | U2OS PGC1a acetylation, AlphaScreen anti-acetyl-lysine; with virally co-expressed GCN5 acetyltransferase | inhibition, % at 15.6 µM | hit rate 0.17% among 350,000 | AID 651687;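 active means every replicate shows inhibition of at least 40%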;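 further: 0% = neutral control wells and 100% = positive control wells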
* hit, by the source's call.

What do the screens show for `COc1ccc(CN(C)CC(=O)Nc2sc3c(c2C#N)CCC3)c(OC)c1`?
Ecoli rRNA inh: -22.0; LGR2 inh: 16.5; EWS-Fli inh: 7.4; PAX8 reporter: 12.6; SIRT5 block: 15.3*

What do the screens show for `CN(C)CCCN(Cc1ccccc1)C(=S)Nc1cccc(C(F)(F)F)c1`?
LGR2 inh: 9.3; PAX8 reporter: 0.9; PGC1a acetyl inh: -14.7

How did C[C@@H]1CCCCO[C@H](CN(C)S(=O)(=O)c2ccc(Cl)cc2)[C@H](C)CN([C@@H](C)CO)C(=O)c2cc(NS(=O)(=O)c3ccc(Cl)cc3)ccc2O1 do in these assays?
Ecoli rRNA inh: 1.8; LGR2 inh: 7.0; EWS-Fli inh: 4.4; PAX8 reporter: 74.3*; PGC1a acetyl inh: -33.8

Results for C[C@@H]1CN([C@H](C)CO)C(=O)c2cc(NC(=O)Nc3ccc(C(F)(F)F)cc3)ccc2O[C@H]1CN(C)C(=O)Nc1ccc2c(c1)OCO2 ?
Ecoli rRNA inh: -1.3; LGR2 inh: -26.6; EWS-Fli inh: -12.4; SIRT5 block: 5.4; PGC1a acetyl inh: 2.4

Results for O=C(CCN1CCC(c2ccccc2)C1)c1ccc2c(c1)OCCO2 (stereo not drawn) ?
LGR2 inh: -36.3; EWS-Fli inh: -3.4; PAX8 reporter: 76.3*; SIRT5 block: -0.2; PGC1a acetyl inh: -11.6

What do the screens show for `C[C@@H]1CN([C@H](C)CO)C(=O)c2cc(NC(=O)Nc3ccccc3)ccc2O[C@@H](C)CCCCO[C@H]1CN(C)C(=O)Nc1ccc(C(F)(F)F)cc1`?
Ecoli rRNA inh: 5.3; LGR2 inh: 5.8; EWS-Fli inh: 24.4; PAX8 reporter: 84.2*; SIRT5 block: -1.6; PGC1a acetyl inh: -2.1

How did C[C@@H]1CN([C@@H](C)CO)S(=O)(=O)c2ccc(C#CC3CC3)cc2O[C@@H]1CN(C)C do in these assays?
Ecoli rRNA inh: 5.4; LGR2 inh: -5.2; EWS-Fli inh: 6.4; SIRT5 block: -4.3; PGC1a acetyl inh: -8.1

How did Cc1ccccc1C(=O)Nc1ccc(C(=O)N/N=C/c2ccc(F)cc2)cc1 do in these assays?
Ecoli rRNA inh: 6.1; LGR2 inh: 14.3; EWS-Fli inh: 11.0; PAX8 reporter: 2.7; SIRT5 block: -2.1; PGC1a acetyl inh: 8.4

What do the screens show for `CN(C)c1ccc(/C=C2/SC(=O)N(CCN=C3NS(=O)(=O)c4ccccc43)C2=O)cc1`?
LGR2 inh: -20.4; EWS-Fli inh: -31.0; PAX8 reporter: -35.9; SIRT5 block: 18.1*; PGC1a acetyl inh: 4.0

How did O=C(Nc1cccc(C(=O)O)c1)Nc1ccc2c(c1)OCO2 do in these assays?
Ecoli rRNA inh: 26.0; LGR2 inh: 97.2*; EWS-Fli inh: 79.3*; PAX8 reporter: 103.3*; SIRT5 block: 0.6

Results for C[C@H]1CCCCO[C@@H](CN(C)C(=O)Nc2ccccc2)[C@@H](C)CN([C@@H](C)CO)C(=O)c2cc(NC(=O)Nc3ccc(C(F)(F)F)cc3)ccc2O1 ?
Ecoli rRNA inh: 2.7; LGR2 inh: 13.2; EWS-Fli inh: -12.5; PAX8 reporter: 17.0; SIRT5 block: -5.8; PGC1a acetyl inh: -1.7

How did CN(C)c1ccc(C=c2c3ccccc3n3c2cc(-c2ccc(Cl)cc2)[n+]3C)cc1 do in these assays?
Ecoli rRNA inh: -39.9; LGR2 inh: 28.9; EWS-Fli inh: 8.7; PAX8 reporter: 78.5*; SIRT5 block: -1.0

What do the screens show for `C[C@H]1CN([C@@H](C)CO)C(=O)c2cc(NC(=O)CCC(F)(F)F)ccc2O[C@@H]1CN(C)C(=O)Nc1cccc2ccccc12`?
Ecoli rRNA inh: -2.7; LGR2 inh: 7.9; EWS-Fli inh: -11.1; PAX8 reporter: 19.8; SIRT5 block: 4.6; PGC1a acetyl inh: -2.6

Results for COC(=O)[C@]1(C)N[C@H](CN(C)S(=O)(=O)c2ccc(C(C)(C)C)cc2)[C@@H]2C(=O)N(C)C(=O)[C@@H]21 ?
Ecoli rRNA inh: -24.9*; EWS-Fli inh: -2.9; PAX8 reporter: 2.5; SIRT5 block: -2.3

How did O=C(Nc1ccc2c(c1)OCO2)N[C@@H]1CC[C@H](CCNC(=O)C2CCOCC2)O[C@H]1CO do in these assays?
Ecoli rRNA inh: 0.5; LGR2 inh: 10.1; EWS-Fli inh: 2.2; SIRT5 block: 5.0; PGC1a acetyl inh: 4.6

Results for COc1cc(C2C(C#N)=C(N)Oc3cc4c(cc32)OCO4)cc(OC)c1OC (stereo not drawn) ?
Ecoli rRNA inh: 5.1; LGR2 inh: 3.0; EWS-Fli inh: 61.7*; PAX8 reporter: 96.1*; SIRT5 block: -1.0

What do the screens show for `CN(C)CC(=O)N1[C@H](CO)[C@@H](c2ccccc2)C12CN(Cc1cc(F)ccc1F)C2`?
Ecoli rRNA inh: -0.4; LGR2 inh: 7.5; EWS-Fli inh: 1.8; PAX8 reporter: 6.0; SIRT5 block: 11.4; PGC1a acetyl inh: -2.5

Results for C[C@H](CO)N1C[C@H](C)[C@H](CN(C)C(=O)Nc2ccc3c(c2)OCO3)Oc2ccc(NC(=O)Nc3ccc(C(F)(F)F)cc3)cc2C1=O ?
Ecoli rRNA inh: -2.6; LGR2 inh: 1.8; EWS-Fli inh: -9.3; SIRT5 block: 15.4*; PGC1a acetyl inh: 0.8

Results for COc1ccc(S(=O)(=O)Nc2ccc3c(c2)C(=O)N([C@H](C)CO)C[C@@H](C)[C@@H](CN(C)Cc2ccc(Cl)c(Cl)c2)O3)cc1 ?
Ecoli rRNA inh: -7.0; LGR2 inh: 1.8; EWS-Fli inh: 15.5; SIRT5 block: 19.1*; PGC1a acetyl inh: 9.4

Results for COC(=O)c1ccc2c(c1)NC(=O)CS2 ?
Ecoli rRNA inh: 15.5; LGR2 inh: -26.5; EWS-Fli inh: -1.7; PAX8 reporter: 16.2; SIRT5 block: 0.5; PGC1a acetyl inh: 7.8

How did O=C(NC1CCCC1)[C@@H]1[C@@H](CO)[C@@H]2Cn3c(ccc(-c4cccnc4)c3=O)[C@H]1N2CC1CC1 do in these assays?
Ecoli rRNA inh: -1.6; LGR2 inh: 0.7; EWS-Fli inh: -1.1; PAX8 reporter: -17.7

Results for C[C@@H]1CN([C@@H](C)CO)C(=O)c2cc(NC(=O)Nc3cccc4ccccc34)ccc2O[C@@H](C)CCCCO[C@H]1CN(C)S(=O)(=O)c1cccs1 ?
Ecoli rRNA inh: 1.1; LGR2 inh: 11.4; EWS-Fli inh: 7.1; PAX8 reporter: -9.2; PGC1a acetyl inh: -6.3

How did C[C@H]1CN([C@@H](C)CO)C(=O)c2ccccc2-c2ccccc2CO[C@H]1CN(C)S(=O)(=O)CC(F)(F)F do in these assays?
EWS-Fli inh: 5.5; PAX8 reporter: -34.1; PGC1a acetyl inh: 4.2
